Compound activity deposited in PubChem BioAssay by several laboratories.
Bead autofluor: flagged as autofluorescent in microsphere protease counterscreen; compound autofluorescence counterscreen, microsphere flow cytometry; active compounds read high; fluorescence intensity (test concentration not listed); actives 3.1% (n = 360,000); in the data active means fluorescence intensity above about 16000; inconclusive means no clear call, values can overlap the other calls
BoNT-A LC inh2: inhibitors of Botulinum neurotoxin A light chain protease; multiplex microsphere protease substrate cleavage, flow cytometry; inhibition, % at 10 µM; actives 0.17% (n = 360,000); AID 588499; further: plate controls were buffer without enzyme for full effect and enzyme alone for no effect
BoNT-F LC inh: inhibitors of Botulinum neurotoxin F light chain protease | actives 0.22% (n = 360,000) | inhibition, % at 10 µM | AID 588497 | Multiplex microsphere protease cleavage assay, flow cytometry; in the data active means inhibition above about 35%, passing the limit was not always enough; inconclusive means no clear call, values can overlap the other calls; further: plate controls were buffer without enzyme for full effect and enzyme alone for no effect
BH1578 lux ind: induces V. cholerae light production without autoinducers; V. cholerae BH1578 lux reporter, luminescence, 6 h; activation, % at 18.7 µM; actives 0.16% (n = 350,000); AID 588436; in the data active means activation mostly above about 9.7%, no sharp cut-off; inconclusive means no clear call, values can overlap the other calls; inactive means mostly below about 3.7%
Anthrax LF prot: anthrax lethal factor protease inhibition; P15917; multiplex microsphere protease cleavage assay, LF; inhibition, % at 10 µM; actives 0.12% (n = 360,000); further: plate controls were buffer without enzyme for full effect and enzyme alone for no effect
Target sequence (P15917 whole entry, looked up): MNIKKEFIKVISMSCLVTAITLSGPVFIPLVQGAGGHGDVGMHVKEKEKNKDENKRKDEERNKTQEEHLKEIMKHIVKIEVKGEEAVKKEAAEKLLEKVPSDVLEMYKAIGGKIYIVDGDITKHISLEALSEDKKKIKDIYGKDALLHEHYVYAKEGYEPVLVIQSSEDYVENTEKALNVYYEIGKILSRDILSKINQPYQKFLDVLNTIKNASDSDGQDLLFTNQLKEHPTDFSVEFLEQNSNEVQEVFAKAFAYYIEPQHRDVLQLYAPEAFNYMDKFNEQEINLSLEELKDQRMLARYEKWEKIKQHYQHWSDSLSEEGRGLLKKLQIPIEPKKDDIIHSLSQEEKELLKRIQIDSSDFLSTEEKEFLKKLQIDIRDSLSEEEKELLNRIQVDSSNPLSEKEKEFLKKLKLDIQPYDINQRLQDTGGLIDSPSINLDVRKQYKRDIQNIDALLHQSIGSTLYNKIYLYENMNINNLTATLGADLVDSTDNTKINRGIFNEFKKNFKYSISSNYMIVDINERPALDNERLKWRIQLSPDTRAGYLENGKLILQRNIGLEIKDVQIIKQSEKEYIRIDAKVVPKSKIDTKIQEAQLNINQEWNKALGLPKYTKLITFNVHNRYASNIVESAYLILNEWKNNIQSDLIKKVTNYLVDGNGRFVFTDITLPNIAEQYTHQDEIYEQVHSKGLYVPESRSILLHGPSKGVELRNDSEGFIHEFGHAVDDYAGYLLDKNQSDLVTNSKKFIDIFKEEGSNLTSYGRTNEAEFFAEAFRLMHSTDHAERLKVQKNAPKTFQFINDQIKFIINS
MazEF act: activators of E. coli MazEF toxin-antitoxin RNase; P0AE70; FAM/BHQ RNA-DNA oligo cleavage fluorescence, 5 h; activation, % at 20 µM; actives 0.32% (n = 350,000); AID 504720; in the data active means activation above about 50%
The depositor's hits bear a star; i = inactive; ? = inconclusive; . = no result shown. Shown are actives, neighbours in structure and some others; about 3.9% of the full set was active somewhere. Unless noted, no stated cut-off is given here; in the data, active means inhibition above about 30%; inconclusive means no clear call, values can overlap the other calls; inactive means below that.

SMILES	Bead autofluor	BoNT-A LC inh2	BoNT-F LC inh	BH1578 lux ind	Anthrax LF prot	MazEF act
FC(F)(F)c1cc(-c2ccco2)nc(N2CCN(c3ccccc3)CC2)n1	25233*	-6	-7	-2	-4	5
CCN(CC)CCCN(C(=O)c1ccc(F)cc1)c1nc(-c2ccc(OC)cc2)cs1	3848	-2	-20	i	-3	26
CCOC(=O)/C=C1/N(C)c2ccccc2C1(C)C	4823	0	4	0	-2	0
O=C(COc1ccccc1CNCc1ccccc1)Nc1ccccc1	24425*	?	-12	-1	-6	8
CC(C)n1nnnc1C1c2ccccc2C(=O)N1Cc1cccnc1 (centres undefined)	5866	0	4	.	-8	.
CCCNC(=O)NCCc1ccncc1	3769	-1	-1	i	-3	0
c1ccc(CSc2nnc(Cc3ccccc3)o2)cc1	4186	0	2	0	-4	1
COc1ccc(CN2C(=O)c3ccccc3C2c2nnnn2C(C)C)cc1 (centres undefined)	4112	0	4	.	3	.
CN=C1SC(CC(=O)Nc2ccccc2F)C(=O)N1C (centres undefined)	5395	-1	-2	0	3	0
Cc1[nH]c(=O)[nH]c(=O)c1CSc1nnc([C@@H](NC(=O)OC(C)(C)C)C(C)C)o1	2482	0	7	2	0	1
O=C(N/N=C/c1ccc(O)cc1)c1csc2ccccc12	2515	0	-9	18*	2	1
O=c1[nH]c2ccccc2c2cn(-c3ccccc3)nc12	6368	-3	-7	-1	-1	12
CCCCC(=O)Nc1ccc(C(=O)NCC(=O)OC)cc1	22542*	-1	2	0	0	6
COc1ccc(OC)c(NC(=S)N2c3ccccc3CC2C)c1 (centres undefined)	4156	3	-4	0	7	-17
CCn1c(SCc2cccc(C(F)(F)F)c2)nnc1-c1ccco1	22937*	-2	-1	i	-5	1
Cc1cc(=O)n2ccccc2c1C#N	22057*	?	4	i	1	10
CCN1CCCC1CNC(=O)C1CCN(Cc2nc(-c3cccc(Br)c3)oc2C)CC1 (centres undefined)	18142*	2	4	i	-2	3
c1ccc(-c2ccc(C3=Nn4c(nnc4-c4cc(-c5ccccc5)n[nH]4)SC3)cc2)cc1	18459*	3	2	i	3	-73
CCOC(=O)CN1C(=O)C(C)(C)Oc2ccc(C(=O)Nc3ccccc3OC)cc21	20848*	-4	-6	5	-2	3
N#CCCN(Cc1ccccc1)C(=S)NC(=O)c1ccccc1	21936*	?	2	i	-1	-7
O=C(CN1C(=O)/C(=C/c2ccccc2F)Sc2ccccc21)N1CCN(c2ccccn2)CC1	2436	0	0	-3	-2	1
Cc1nc(N)[nH]c(=O)c1CCC(=O)OCC(C)C	23221*	-2	-3	i	-2	-1
Cc1cc(C(=O)OCC(=O)NC2CCCC(C)C2C)c(C)o1 (centres undefined)	5631	4	6	i	3	5
CC1(c2ccc3ccccc3c2)NC(=O)N(CC(=O)N2CCN(c3ccccc3O)CC2)C1=O (centres undefined)	4706	1	11	i	-3	0
COc1ccccc1N=Nc1c(O)[nH]c2ccc(Br)cc12	3600	3	21	-1	6	137*
SMILES	Bead autofluor	BoNT-A LC inh2	BoNT-F LC inh	BH1578 lux ind	Anthrax LF prot	MazEF act
COc1cccc(NC(=O)CN2CCC(C)CC2)c1	22557*	?	0	-2	0	2
CC1(C)NC(=O)N(CC(O)COC2CCCCC2)C1=O (centres undefined)	3474	0	6	-2	-1	7
O=C(O)C(F)=C(c1ccccc1)c1ccccc1	4363	0	-5	0	-7	-21
CC(=O)N1C(C)(C)CC(=NOC(=O)c2ccc(C)cc2)CC1(C)C	4491	0	1	0	-2	0
COc1ccc(-c2noc(C3CCCN(S(=O)(=O)c4ccc(C)c(Cl)c4)C3)n2)cc1OC (centres undefined)	10387	-1	-14	0	0	-1
COc1ccc(-c2cc3nc(C)c(CCC(=O)NCc4ccco4)c(C)n3n2)c(OC)c1	20470*	-1	0	i	-1	6
O=C(NCCCc1ccccc1)c1cccc(NC(=O)C2CCCC2)c1	3903	0	-1	-1	-4	8
Cc1cc(C(=O)COc2ccc3ccc(=O)oc3c2)c(C)n1C	3427	1	5	-1	-2	3
Cc1c(C(=O)N2CCCCC2)c(S(=O)(=O)N2CCC(C)CC2)c(C)n1C	4599	6	8	0	3	14
Cc1csc2ncc(C(=O)N3CCCc4ccccc43)c(=O)n12	5816	0	0	i	-6	9
CCn1ncc(C2=NOC(C(=O)Nc3cnn(C45CC6CC(CC(C6)C4)C5)c3)C2)c1C (centres undefined)	21886*	2	1	0	-1	-8
CC1(C(=O)NC2CCCC2)CCC(=O)N1Cc1cccs1 (centres undefined)	22707*	?	-4	-1	-4	1
CC1(C)Cc2cccc(OCC(=O)Nc3ccccc3N3CCOCC3)c2O1	16540*	0	2	0	-2	9
Cc1sc2ncn(CC(=O)NCC(=O)N3CCN(c4ccccc4F)CC3)c(=O)c2c1C	4397	0	9	i	-4	0
Cn1c(SCC(=O)c2ccc(F)cc2)nnc1-c1cnccn1	18205*	4	7	i	-15	7
COc1cccc(CN(C)C(=O)c2cc(S(=O)(=O)NC3CCCCC3)ccc2C)c1OC	6916	0	-2	i	-1	-5
O=C(Nc1ccc2c(c1)C(=O)N(c1ccccc1)C2=O)C1CCCO1 (centres undefined)	21610*	?	0	i	-5	2
CC(C)c1ccccc1NC(=O)c1cnccn1	25411*	?	-5	-1	-2	-7
N#CC(c1ccccn1)(c1ncc(C(F)(F)F)cc1Cl)N1CCOCC1 (centres undefined)	22287*	?	1	-2	-7	4
CC(=O)Nc1ccc(S(=O)(=O)c2ccnc3cc(Cl)ccc23)cc1	2919	0	-7	-1	-7	8
COc1ccc(C(CNC(=O)C(CCSC)NC(=O)c2ccccc2Cl)N2CCCCC2)cc1 (centres undefined)	3610	1	1	i	-1	5
COCCn1c(Cc2ccccc2)nnc1SCC(=O)N(C)C	21939*	1	2	0	1	3
COCCNC(=S)Nc1ccccc1Cc1ccccc1	4661	-1	-2	-1	-4	5
CCC(=O)N1CCCC(C(=O)c2ccc(-c3ccccc3)cc2)C1 (centres undefined)	4254	2	-6	-1	0	-2
Cc1cc(C)c(-c2noc(C(=O)OC(C)(C)C)c2C(=O)OC(C)(C)C)c(C)c1	3233	0	-5	51*	-2	-2
C/C=C/Cn1c(Br)nc2c1c(=O)[nH]c(=O)n2C	22506*	1	1	i	-4	-5
CC1(C)NC(=O)N(CC(O)COc2ccc(-c3ccc(C#N)cc3)cc2)C1=O (centres undefined)	19940*	?	6	-1	-9	1
